Assay outcomes deposited in PubChem BioAssay by several laboratories.
In the library only some 4.1% were active in any assay of this set; here they are far more common.
TRPM1 prom inh – MITF TRPM1 promoter inhibition in SK-MEL-5 cells. SK-MEL-5 TRPM1 promoter luciferase, 24 h. inhibition, % at 12.5 µM. actives 0.83% (n = 330,000);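 active means mean inhibition across replicates of 60% or more, whatever share of single replicates reaches that level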
EBV LMP1 NFkB – Epstein-Barr LMP1 NF-kappaB reporter inhibition; actives 0.69% (n = 350,000); LMP1-induced NF-kappaB luciferase reporter cells, luminescence; inhibition, % at 12.5 µM; in the data active means inhibition above about 41%;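 further: 0% = neutral control wells and 100% = reference inhibitor control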
TROY NFkB inh – inhibitors of TROY-dependent NF-kB signaling; inhibition, % at 10 µM; actives 0.98% (n = 360,000); Q293 LMP1-TROYcd NF-kB luciferase reporter, 4 h;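 active means compounds whose plate-normalised and pattern-corrected inhibition of the luciferase reporter signal at the single screening dose is 50% or more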
TWEAK Fn14 block – TWEAK-Fn14 signaling inhibition; TWEAK-stimulated Fn14 reporter cells, luciferase luminescence, 8 h; inhibition, % at 10 µM; actives 2% (n = 360,000); in the data active means inhibition above about 50%
Peg3 prom inh – Peg3 promoter activity inhibition. actives 1.7% (n = 360,000). AID 588405. inhibition, % at 20 µM. HeLa PEG-Prom luciferase reporter, luminescence, overnight;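 active means inhibition of at least 50% at 20 µM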
Shn3 3UTR inh – Schnurri-3 reporter inhibition in Clone20 osteoblasts | AID 588674 | Clone20 osteoblast Shn3 3'UTR firefly luciferase, 24 h | inhibition, % at 12.5 µM | actives 0.52% (n = 360,000);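 active means mean inhibition of at least 75% with every replicate also reaching 75%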;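 further: 0% = median of neutral control wells and 100% = pilot-screen positive control compound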
An asterisk follows results filed as active; / = no result given.

SMILES	TRPM1 prom inh	EBV LMP1 NFkB	TROY NFkB inh	TWEAK Fn14 block	Peg3 prom inh	Shn3 3UTR inh
O=C(O)c1ccc(/C=N/Nc2ncc(C(F)(F)F)cc2Cl)cc1	-6.1	-2.8	-34.2	-17.8	-37.1	-13.7
COc1ccc(CC(=O)N(C)CC(=O)Nc2ccc(F)cc2)cc1S(=O)(=O)N1CCOCC1	4.5	-1.7	0.1	-5.1	27.3	5.7
Cc1cc(N2CCCCC2)n2ncc(-c3ccc(Cl)cc3)c2n1	-55.5	-60.7	70.0*	74.0*	-316.1	-50.7
CCOc1ccc(CNCCc2ccc(S(N)(=O)=O)cc2)cc1	-12.6	-1.6	-13.9	2.5	-0.9	2.0
Clc1ccc(N2CCN(c3nc4nonc4nc3N3CCSCC3)CC2)nc1	-2.8	-3.1	1.5	-8.0	8.6	10.6
NC(=S)n1[nH]c(-c2ccc([N+](=O)[O-])cc2)c(N=Nc2ccccc2[N+](=O)[O-])c1=O	7.9	-2.3	2.9	-5.7	-5.1	9.4
Cc1c(C(=O)NCCC2=CCCCC2)oc2ccc(S(=O)(=O)N3CCOCC3)cc12	12.8	14.1	38.2	52.0*	66.5*	33.9
Clc1ccc(/C=C/c2nc3ccccc3[nH]2)cc1	18.7	19.0	15.5	81.4*	-50.4	0.2
CC(C)CNC(=O)NC(=O)COC(=O)c1ccccc1Sc1ccc(C(F)(F)F)cc1[N+](=O)[O-]	4.1	10.4	31.2	57.4*	15.4	37.4
CCCn1c(=N)n(CC(O)COc2ccc(C)cc2)c2ccccc21 (stereo unspecified)	-8.5	-5.3	3.3	2.6	2.4	24.6
Oc1ccc(-c2nc3c4c(ncn3n2)-c2ccccc2CC42CCCC2)cc1	11.7	-8.4	30.3	77.1*	110.7*	8.5
O=C1CCC([N+](=O)[O-])C(c2ccccc2C(F)(F)F)N1 (stereo unspecified)	0.7	-4.0	11.3	-2.7	2.7	-37.2
O=C(OCCOc1ccccc1)c1n[nH]c2ccccc12	-99.1	-10.8	-34.1	2.3	-317.4	-37.7
CC(C)c1nc(SCC(=O)NC2CCCC2)c2c(=O)n(C)c(=O)n(C)c2n1	-3.7	2.7	12.8	6.5	8.7	-6.0
Cc1ccccc1OCC(=O)NC(=S)Nc1ccc(N2CCOCC2)c(Cl)c1	0.9	10.2	10.8	-20.8	3.2	2.4
O=S(=O)(c1ccc(Br)cc1)N1CCN(c2cc(-c3ccccc3)nc3ncnn23)CC1	-11.4	11.4	-10.1	24.6	5.9	49.6
Cc1ccc(C)c(S(=O)(=O)N(C(=O)c2ccncc2)c2ccc(OC(=O)c3ccncc3)cc2)c1	-2.5	20.4	67.9*	84.3*	43.0	3.0
CC(C)NC(=O)CN1C(=O)c2ccccc2S1(=O)=O	-4.9	8.1	-28.1	-12.0	0.0	-26.3
CCN(CC)Cc1c(O)ccc2c1O/C(=C\C=C\c1ccccc1)C2=O	81.4*	-82.9	-8.9	62.6*	81.5*	94.9*
COCCN1Cc2cccc(C(=O)N3CCN(c4cc(C)ccc4C)CC3)c2C1=O	6.1	78.1*	6.2	24.0	0.4	18.3
Cc1ccc(-n2nc3c(=O)n(CCCC(=O)NCc4ccc(C)o4)nc(C)c3c2C)cc1	32.9	-7.2	-3.2	6.3	-3.0	30.1
CC(=O)c1c(C)[nH]c(C(=O)OCC(=O)Nc2cc(Cl)ccc2[N+](=O)[O-])c1C	26.8	21.0	69.8*	88.1*	14.7	3.9
Cc1nn(-c2ccc(Cl)cc2)c(Cl)c1/C=C(\C#N)C(N)=O	18.0	-17.2	-3.9	8.1	15.5	-16.0
O=S(=O)(c1ccccc1)N1CCN(c2cc(-c3ccccc3)nc3ncnn23)CC1	48.5	43.3*	32.3	70.3*	14.5	84.3*
Cn1c(-c2ccc(Cl)nc2)nc2cc(Cl)ccc21	-30.3	-4.5	-3.0	-29.2	-44.9	8.7
SMILES	TRPM1 prom inh	EBV LMP1 NFkB	TROY NFkB inh	TWEAK Fn14 block	Peg3 prom inh	Shn3 3UTR inh
COc1ccc(C=NNC(=S)NN=Cc2ccc(OC)c(OC)c2)cc1OC	-36.7	-4.5	-7.2	-9.3	-70.8	3.9
COc1ccc(C(=O)NCCn2cc(SCC(=O)Nc3nnc(C)s3)c3ccccc32)cc1	-5.4	9.1	62.2*	66.9*	-23.4	-30.1
O=C1N=C(N2CCN(c3cccc4ccccc34)CC2)S/C1=C/c1cccs1	-8.0	77.5*	-7.2	-7.6	21.2	9.0
CCCCS(=O)(=O)/C=C\C=C/S(=O)(=O)CCCC	104.0*	92.1*	46.7	79.2*	102.0*	96.1*
Cc1ccc(C(=O)C(C)OC(=O)C2CCN(c3ccc(C(F)(F)F)cn3)CC2)cc1C (stereo unspecified)	-15.4	0.4	10.8	0.8	-9.9	7.6
O=C(N/N=C/c1cn(-c2ccccc2)nc1-c1cc2ccccc2o1)c1cccnc1	-9.7	-31.7	63.4*	84.6*	-52.7	-15.4
